# Results published in PubChem BioAssay (NCATS).
# A number with no mark means an inactive call. Records with an inconclusive call do not appear. Where a call stands in place of a potency, no number is given. The source made the active and inactive calls. Unless noted, calls come from the whole dose curve; as a rule, active = well fitted curve in the direction sought with a large enough effect; inconclusive = small, poorly fitted or top-dose-only effect, or another doubt; inactive = no such curve, though single readings can be large; an effect the other way counts as inactive or inconclusive.
# Assays:
# [1] = qHTS for Inhibitors of Cell Surface uPA Generation: Validation Assay (AID 493164)
# Method in brief: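 RAW 264.7 cells (4000/well) were plated overnight, then exposed for 18 h at 37 C, 5% CO2 to compounds in a 7-point 1:5 titration (2.45 nM–38.3 uM final). Intracellular ATP was read by ATP-Lite luminescence.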
# [2] = molecular target: Peptidyl-prolyl cis-trans isomerase NIMA-interacting 1 (Homo sapiens) (UniProt Q13526); assay: qHTS Validation Assay to Find Inhibitors of Pin1 (AID 504536; active = well fitted inhibition curve with a large enough effect in the polarisation, with a control signal flat, not every such curve was filed as active; the % refers to the polarisation; note: potency is the fitted concentration of half-maximal effect)
# Sequence of Peptidyl-prolyl cis-trans isomerase NIMA-interacting 1 (Homo sapiens) (Q13526 whole entry, looked up): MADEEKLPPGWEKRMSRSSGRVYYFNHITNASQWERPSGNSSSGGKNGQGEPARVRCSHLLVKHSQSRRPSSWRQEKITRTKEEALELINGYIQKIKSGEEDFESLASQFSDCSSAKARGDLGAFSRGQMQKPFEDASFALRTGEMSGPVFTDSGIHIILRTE
# Method in brief: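 Fluorescence polarization competition: compounds (titration) displace HiFluor-488-labeled Pin1-1b peptide from Pin1 (0.3 uM final) in pH 7.5 HEPES buffer with DTT, 10 min at room temperature; %Activity normalized to no-enzyme wells, curves fitted.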
# [3] = molecular target: Phosphoglycerate kinase, glycosomal (Trypanosoma brucei brucei) (UniProt P07378); assay: qHTS Validation Assay to Find Inhibitors of Phosphoglycerate Kinase (AID 504547)
# Sequence of Phosphoglycerate kinase, glycosomal (Trypanosoma brucei brucei) (P07378 whole entry, looked up): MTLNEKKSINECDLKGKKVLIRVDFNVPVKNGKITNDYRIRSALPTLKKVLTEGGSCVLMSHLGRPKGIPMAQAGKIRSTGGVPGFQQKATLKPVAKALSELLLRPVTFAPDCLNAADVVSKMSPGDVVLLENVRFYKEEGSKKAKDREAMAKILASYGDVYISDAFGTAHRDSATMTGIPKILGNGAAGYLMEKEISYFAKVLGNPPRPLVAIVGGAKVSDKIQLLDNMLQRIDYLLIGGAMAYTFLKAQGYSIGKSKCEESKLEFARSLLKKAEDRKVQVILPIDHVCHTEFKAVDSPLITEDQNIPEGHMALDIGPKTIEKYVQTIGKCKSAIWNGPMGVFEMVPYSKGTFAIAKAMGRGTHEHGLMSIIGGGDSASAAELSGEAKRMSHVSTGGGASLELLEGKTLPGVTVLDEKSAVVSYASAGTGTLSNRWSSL
# Method in brief: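 Inhibition of the enzyme is judged by a Kinase-Glo Plus luminescent signal following a one-hour incubation at room temperature. Because 1,3-BPG is unstable, it is made in situ by GAPDH at 100nM final; no-PGK wells define the baseline.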
# [4] = molecular target: phosphoglycerate mutase (Leishmania major) (UniProt Q4Q090); assay: qHTS Validation Assay to Find Inhibitors of Phosphoglycerate Mutase (AID 504548); details: Potency: inhibition qHTS; note: potency is the fitted concentration of half-maximal effect
# Sequence of phosphoglycerate mutase (Leishmania major) (Q4Q090 1-553): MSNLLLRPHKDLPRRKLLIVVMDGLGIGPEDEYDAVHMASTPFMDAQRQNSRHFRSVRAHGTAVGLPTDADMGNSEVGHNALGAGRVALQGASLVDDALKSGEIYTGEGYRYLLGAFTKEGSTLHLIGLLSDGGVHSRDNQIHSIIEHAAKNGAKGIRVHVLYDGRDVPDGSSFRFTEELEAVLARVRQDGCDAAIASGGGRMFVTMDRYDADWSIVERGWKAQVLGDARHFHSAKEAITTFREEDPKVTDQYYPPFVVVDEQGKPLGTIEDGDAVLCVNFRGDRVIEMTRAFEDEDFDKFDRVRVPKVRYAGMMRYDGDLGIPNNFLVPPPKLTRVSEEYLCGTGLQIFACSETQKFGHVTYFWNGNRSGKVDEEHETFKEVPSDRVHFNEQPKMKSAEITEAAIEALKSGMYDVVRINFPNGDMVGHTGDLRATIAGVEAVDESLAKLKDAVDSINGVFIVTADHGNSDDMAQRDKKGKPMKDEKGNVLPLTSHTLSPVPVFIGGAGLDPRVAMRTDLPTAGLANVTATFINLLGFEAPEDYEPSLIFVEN
# Method in brief: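 Inhibition of L. major PGAM was assessed by Kinase-GloPlus luminescence following a 45-minute room-temperature reaction with enzyme at 1.25nM final.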
# [5] = molecular target: Ubiquitin carboxyl-terminal hydrolase 1 (Homo sapiens) (UniProt O94782); assay: Inhibitors of USP1/UAF1: Pilot qHTS (AID 504865); note: nearly all actives have a fitted effect of over 35% in size; note: potency is the fitted concentration of half-maximal effect
# Sequence of Ubiquitin carboxyl-terminal hydrolase 1 (Homo sapiens) (O94782 whole entry, looked up): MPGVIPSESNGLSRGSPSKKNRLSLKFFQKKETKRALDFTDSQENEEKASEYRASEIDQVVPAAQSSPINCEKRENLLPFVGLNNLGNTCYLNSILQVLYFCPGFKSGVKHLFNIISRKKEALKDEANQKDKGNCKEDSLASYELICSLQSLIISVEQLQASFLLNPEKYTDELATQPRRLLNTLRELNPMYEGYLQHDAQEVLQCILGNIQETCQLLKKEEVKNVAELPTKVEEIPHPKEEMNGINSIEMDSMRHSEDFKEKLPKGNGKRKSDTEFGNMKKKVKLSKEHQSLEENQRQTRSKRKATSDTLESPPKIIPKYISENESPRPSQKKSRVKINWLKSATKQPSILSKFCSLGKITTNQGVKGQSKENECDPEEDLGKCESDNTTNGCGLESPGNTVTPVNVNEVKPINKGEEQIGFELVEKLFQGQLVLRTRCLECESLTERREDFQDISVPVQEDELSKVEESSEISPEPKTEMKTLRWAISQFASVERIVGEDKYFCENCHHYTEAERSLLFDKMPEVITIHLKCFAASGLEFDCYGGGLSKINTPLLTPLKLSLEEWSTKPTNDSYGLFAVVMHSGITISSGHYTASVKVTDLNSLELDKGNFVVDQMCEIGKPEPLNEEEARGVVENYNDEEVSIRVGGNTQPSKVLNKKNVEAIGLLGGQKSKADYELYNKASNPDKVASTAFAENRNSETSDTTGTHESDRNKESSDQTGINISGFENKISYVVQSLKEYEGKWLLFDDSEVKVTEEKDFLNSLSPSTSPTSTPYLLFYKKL
# Method in brief: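 USP1/UAF1 complex (1nM) preincubated with compound 15 min at room temperature, then Ub-Rho substrate (150nM final) added. Fluorescence read kinetically at 480/540 nm, 6 reads every 60 seconds. Buffer: 50mM HEPES pH 7.8, 0.5mM EDTA, 0.1 mg/ml BSA, 1mM TCEP, 0.01% Tween-20.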
# [6] = qHTS for Inhibitors of ATXN expression: Validation of Cytotoxic Assay (AID 588349); note: potency is the fitted concentration of half-maximal effect
# Method in brief: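 Read-out: ATP-based luminescence (CellTiter Glo) reflecting viability of HEK293 cells after 72 hr incubation at 37 degrees C with a concentration series of each compound.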
# [7] = molecular target: Galactokinase (Homo sapiens) (UniProt P51570); assay: qHTS Validation Assay for Inhibitors of Human Galactokinase (GALK) (AID 493189)
# Sequence of Galactokinase (Homo sapiens) (P51570 whole entry, looked up): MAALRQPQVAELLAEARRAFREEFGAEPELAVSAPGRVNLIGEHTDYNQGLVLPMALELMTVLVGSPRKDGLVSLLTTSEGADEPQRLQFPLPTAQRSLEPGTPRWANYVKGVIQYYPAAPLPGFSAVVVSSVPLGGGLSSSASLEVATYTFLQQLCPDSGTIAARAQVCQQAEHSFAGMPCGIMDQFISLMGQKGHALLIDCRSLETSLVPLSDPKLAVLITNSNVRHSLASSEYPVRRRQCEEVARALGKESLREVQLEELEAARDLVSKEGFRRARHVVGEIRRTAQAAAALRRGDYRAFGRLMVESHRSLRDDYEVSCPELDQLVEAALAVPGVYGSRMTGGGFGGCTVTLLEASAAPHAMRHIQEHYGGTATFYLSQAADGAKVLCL
# Method in brief: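 GALK (5 nM) with 35 uM ATP and 100 uM galactose in HEPES pH8.0, MgCl2, NaCl, DTT, BSA; 1 h at room temperature. Residual ATP read by Kinase-Glo Plus luminescence after 10 min.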
# [8] = qHTS for Inhibitors of ATXN expression: Validation (AID 588378); note: nearly all actives have a fitted effect of over 75% in size; note: potency is the fitted concentration of half-maximal effect
# Method in brief: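 Luminescence from an ATXN2-FFLuc reporter in HEK293 cells served as read-out after 24 h compound treatment at 37 degrees C; CellTiter-Fluor fluorescence was recorded first to assess viability.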
# [9] = Validation screen for small molecules that induce DNA re-replication in SW480 colon adenocarcinoma cells (AID 504364)
# Method in brief: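 250 cells/well; compound pinned in; 48 hr, 37 C, 5% CO2; Hoechst added, 40 min; nuclear fluorescence imaged, 405 ex / 500-530 em; re-replication scored as increase in high-intensity nuclei.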
# [10] = molecular target: Androgen receptor (Homo sapiens) (UniProt P10275); assay: qHTS assay for small molecule agonists of androgen receptor signaling (AID 588515; active = well fitted curve in the direction sought with a large enough effect in the signal ratio, with a control signal flat; the % refers to the signal ratio); details: AR-UAS-bla HEK293, beta-lactamase ratio, agonist 16 h; active compounds read high
# Sequence of Androgen receptor (Homo sapiens) (P10275 whole entry, looked up): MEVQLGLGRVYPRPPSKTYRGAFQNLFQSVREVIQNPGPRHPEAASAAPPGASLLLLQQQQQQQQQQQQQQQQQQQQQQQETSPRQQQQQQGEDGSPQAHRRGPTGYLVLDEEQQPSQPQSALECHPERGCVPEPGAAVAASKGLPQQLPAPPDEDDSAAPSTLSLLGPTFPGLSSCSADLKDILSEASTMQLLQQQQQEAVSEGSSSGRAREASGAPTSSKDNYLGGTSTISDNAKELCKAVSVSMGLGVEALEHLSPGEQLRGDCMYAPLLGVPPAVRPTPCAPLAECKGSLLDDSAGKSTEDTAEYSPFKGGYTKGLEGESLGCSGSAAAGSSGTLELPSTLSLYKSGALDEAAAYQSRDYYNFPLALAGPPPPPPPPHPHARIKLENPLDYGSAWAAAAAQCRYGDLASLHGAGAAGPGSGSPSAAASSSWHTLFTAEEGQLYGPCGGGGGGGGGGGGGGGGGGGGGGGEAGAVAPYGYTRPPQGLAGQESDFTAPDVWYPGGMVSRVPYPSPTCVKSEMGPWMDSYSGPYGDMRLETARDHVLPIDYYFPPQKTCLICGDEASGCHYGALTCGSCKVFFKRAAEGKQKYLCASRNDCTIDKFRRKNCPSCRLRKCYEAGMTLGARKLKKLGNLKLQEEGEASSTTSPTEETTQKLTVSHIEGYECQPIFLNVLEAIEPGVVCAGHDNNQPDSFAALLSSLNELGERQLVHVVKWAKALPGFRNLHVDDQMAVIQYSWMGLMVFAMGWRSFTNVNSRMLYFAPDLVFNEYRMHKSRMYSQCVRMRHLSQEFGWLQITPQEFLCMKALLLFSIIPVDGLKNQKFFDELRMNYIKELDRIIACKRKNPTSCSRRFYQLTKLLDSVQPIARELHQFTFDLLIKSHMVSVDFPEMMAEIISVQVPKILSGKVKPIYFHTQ
# Method in brief: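 EC50 and efficacy came from Hill fits of titrations (up to 92 uM) normalized to 30 nM R1881 as 100% and DMSO as 0%. Compound exposure was 16 h at 37 C on AR-UAS-bla HEK293 cells, with a 405/460/530 nm CCF4 fluorescence read.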
# [11] = molecular target: Androgen receptor (Homo sapiens) (UniProt P10275); assay: qHTS assay for small molecule antagonists of androgen receptor signaling (AID 588516; active = well fitted curve in the direction sought with a large enough effect in the signal ratio, with a control signal flat, not every such curve was filed as active; the % refers to the signal ratio)
# Method in brief: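 AR-UAS-bla-GripTite HEK 293 cells (2000/well, 5 h at 37 C) received compound titrations, then R1881 at 10 nM final; after 16 h at 37 C, CCF4 dye 2 h RT, beta-lactamase fluorescence read; IC50 from Hill fits.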
# [12] = molecular target: Bile acid receptor (Homo sapiens) (UniProt Q96RI1); assay: qHTS assay for small molecule antagonists of farnesoid X receptor signaling (AID 588526; calls by dose curve)
# Method in brief: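 Beta-lactamase reporter antagonist mode: HEK293T FXR-UAS-bla cells, titrated compound, CDCA stimulation, 16 h 37 C, CCF4 dye 2 h RT. Data normalized to CDCA 50 uM and DMSO; Hill-fit IC50.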
# [13] = molecular target: Glucocorticoid receptor (Homo sapiens) (UniProt P04150); assay: qHTS assay for small molecule agonists of glucocorticoid receptor signaling (AID 588532; active = well fitted curve in the direction sought with a large enough effect in the signal ratio, with a control signal flat; the % refers to the signal ratio); details: HeLa MMTV-bla, beta-lactamase ratio, agonist, 18 h; active compounds read high; percent of dexamethasone control, DMSO zero
# Sequence of Glucocorticoid receptor (Homo sapiens) (P04150 whole entry, looked up): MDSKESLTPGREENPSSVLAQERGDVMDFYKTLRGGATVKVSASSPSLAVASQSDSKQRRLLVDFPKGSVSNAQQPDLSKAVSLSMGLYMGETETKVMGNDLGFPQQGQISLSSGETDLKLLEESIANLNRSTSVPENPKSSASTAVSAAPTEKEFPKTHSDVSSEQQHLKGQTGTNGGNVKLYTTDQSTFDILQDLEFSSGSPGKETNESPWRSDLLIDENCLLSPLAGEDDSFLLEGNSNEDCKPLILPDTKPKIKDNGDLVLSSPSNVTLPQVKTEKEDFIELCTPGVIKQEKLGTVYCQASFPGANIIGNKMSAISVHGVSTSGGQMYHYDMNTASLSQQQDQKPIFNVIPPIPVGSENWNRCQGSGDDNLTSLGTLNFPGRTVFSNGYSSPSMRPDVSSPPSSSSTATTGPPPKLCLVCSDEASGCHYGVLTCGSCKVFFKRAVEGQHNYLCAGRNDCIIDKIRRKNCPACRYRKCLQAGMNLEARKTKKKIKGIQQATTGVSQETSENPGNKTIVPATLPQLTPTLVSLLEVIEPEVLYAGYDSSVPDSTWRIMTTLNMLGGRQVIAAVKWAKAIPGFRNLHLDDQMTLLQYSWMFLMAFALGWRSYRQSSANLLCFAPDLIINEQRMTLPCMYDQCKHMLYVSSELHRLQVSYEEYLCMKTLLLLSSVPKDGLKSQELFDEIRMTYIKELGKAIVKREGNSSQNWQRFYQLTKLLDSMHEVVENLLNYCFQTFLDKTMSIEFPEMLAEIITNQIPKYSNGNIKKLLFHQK
# Method in brief: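 Using MMTV-bla HeLa cells in medium with 1% stripped FBS and 25 mM HEPES, compounds were titrated and incubated overnight-length (18 h). Beta-lactamase cleavage of CCF4 was quantified by dual-emission fluorescence.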
# [14] = molecular target: Glucocorticoid receptor (Homo sapiens) (UniProt P04150); assay: qHTS assay for small molecule antagonists of glucocorticoid receptor signaling (AID 588533; active = well fitted inhibition curve with a large enough effect in the signal ratio, with a control signal flat, not every such curve was filed as active; the % refers to the signal ratio;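 note: cells stimulated with 2 nM dexamethasone as agonist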)
# Method in brief: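 Antagonist-mode qHTS: compound titrations added to GRE-bla HeLa cells, then dexamethasone 2 nM final; 18 h, 37 C. CCF4 FRET fluorescence normalized to dexamethasone and DMSO; IC50 from Hill fit.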
# [15] = molecular target: Estrogen receptor (Homo sapiens) (UniProt P03372); assay: qHTS assay for small molecule antagonists of estrogen receptor alpha signaling (AID 588513; active = well fitted curve in the direction sought with a large enough effect in the signal ratio, with a control signal flat, not every such curve was filed as active; the % refers to the signal ratio)
# Sequence of Estrogen receptor (Homo sapiens) (P03372 whole entry, looked up): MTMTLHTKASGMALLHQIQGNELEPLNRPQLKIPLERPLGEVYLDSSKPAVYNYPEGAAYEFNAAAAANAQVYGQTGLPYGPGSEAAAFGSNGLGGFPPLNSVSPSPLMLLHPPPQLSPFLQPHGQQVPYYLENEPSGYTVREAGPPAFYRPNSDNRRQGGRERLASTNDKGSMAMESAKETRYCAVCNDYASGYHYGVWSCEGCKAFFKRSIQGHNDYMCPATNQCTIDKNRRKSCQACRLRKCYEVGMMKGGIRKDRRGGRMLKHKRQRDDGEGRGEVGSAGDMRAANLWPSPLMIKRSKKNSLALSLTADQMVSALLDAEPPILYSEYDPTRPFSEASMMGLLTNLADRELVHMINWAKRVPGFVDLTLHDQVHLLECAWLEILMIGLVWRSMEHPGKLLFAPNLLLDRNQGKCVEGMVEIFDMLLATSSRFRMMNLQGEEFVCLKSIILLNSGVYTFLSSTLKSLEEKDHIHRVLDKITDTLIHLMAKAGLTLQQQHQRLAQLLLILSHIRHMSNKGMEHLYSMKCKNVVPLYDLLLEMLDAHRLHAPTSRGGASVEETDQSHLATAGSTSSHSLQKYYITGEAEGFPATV
# Method in brief: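 ER-alpha-UAS-bla GripTite HEK 293 cells in medium with 2% charcoal/dextran-treated FBS were preincubated 4 h at 37 C, dosed with compound (1:2 titration), stimulated with 0.5nM 17-beta-estradiol for 18 h, then read by CCF4 beta-lactamase fluorescence.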
# [16] = molecular target: Estrogen receptor (Homo sapiens) (UniProt P03372); assay: qHTS assay for small molecule agonists of estrogen receptor alpha signaling (AID 588514; calls by dose curve; note: nearly all actives have a fitted effect of over 70% in size)
# Method in brief: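 Cells were plated at 5000/well, incubated 4 hrs at 37 C, dosed with compound titration series, incubated 18 hrs at 37 C, loaded with CCF4 dye for 2 hrs at RT, then fluorescence was read.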
# [17] = molecular target: DNA dC->dU-editing enzyme APOBEC-3G (Homo sapiens) (UniProt Q9HC16); assay: qHTS for inhibitors of Vif-A3G interactions: Validation (AID 588379); note: potency is the fitted concentration of half-maximal effect
# Sequence of DNA dC->dU-editing enzyme APOBEC-3G (Homo sapiens) (Q9HC16 whole entry, looked up): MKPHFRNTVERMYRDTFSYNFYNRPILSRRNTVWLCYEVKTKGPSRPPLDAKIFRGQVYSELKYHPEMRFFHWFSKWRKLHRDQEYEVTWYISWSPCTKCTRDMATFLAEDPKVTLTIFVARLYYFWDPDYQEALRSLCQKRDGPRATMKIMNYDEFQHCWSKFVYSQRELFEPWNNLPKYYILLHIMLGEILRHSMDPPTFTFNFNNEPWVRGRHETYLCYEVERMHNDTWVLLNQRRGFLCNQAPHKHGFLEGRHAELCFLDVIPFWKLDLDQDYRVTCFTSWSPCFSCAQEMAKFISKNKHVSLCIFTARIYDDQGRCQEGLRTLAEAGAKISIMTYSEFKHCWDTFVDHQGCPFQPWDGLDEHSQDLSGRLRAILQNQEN
# Method in brief: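 HeLa cells stably expressing Vif and A3G-eYFP, 700 cells/well, incubated overnight at 37 deg C, then exposed to compound overnight at 37 deg C. Inhibition of Vif-mediated degradation read as increased yellow fluorescence (Ex 488/Em 500-530) by laser-scanning cytometry.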
structure (smiles),measurement,setting,value
CCCCCCCCCCC(C)(C)C(=O)Nc1c(OC)cc(OC)cc1OC,outcome,[1],inactive
same,Potency,[2],inactive
same,Potency,[3],inactive
same,Potency,[4],inactive
same,Potency,[5],44.7 µM (active)
same,Potency,[6],inactive
COc1cc([C@@H]2c3cc4c(cc3[C@H](O)C3COC(=O)[C@@H]32)OCO4)cc(OC)c1OC (stereo partly drawn),outcome,[1],inactive
same,Potency,[7],inactive
same,Potency,[2],inactive
same,Potency,[4],inactive
same,Potency,[8],inactive
CCCc1c(OCCCOc2ccc(OCC(=O)O)cc2)ccc(C(C)=O)c1O,outcome,[1],inactive
same,Potency,[7],inactive
same,Potency,[9],inactive
same,Potency,[2],inactive
same,Potency,[4],inactive
same,Potency,[5],79.4 µM (active)
same,Potency,[6],inactive
same,Potency,[8],inactive
same,activation,[10],-2.09%
same,outcome,[11],inactive
same,outcome,[12],inactive
same,activation,[13],-12.7%
same,Potency,[14],inactive
Nc1ncnc2c1c(-c1ccc(Oc3ccccc3)cc1)cn2C1CCCC1,outcome,[1],inactive
same,Potency,[7],inactive
same,Potency,[2],inactive
same,Potency,[3],inactive
same,Potency,[4],inactive
same,Potency,[5],inactive
CC(O)C(O)[C@H]1CNc2nc(N)[nH]c(=O)c2N1 (stereo partly drawn),outcome,[1],inactive
same,Potency,[2],inactive
same,Potency,[3],inactive
same,Potency,[4],inactive
same,Potency,[5],inactive
same,Potency,[6],inactive
same,Potency,[8],inactive
Nc1nc2[nH]c(=O)cnc2c(=O)[nH]1,outcome,[1],inactive
same,Potency,[7],inactive
same,Potency,[2],inactive
same,Potency,[3],inactive
same,Potency,[4],inactive
same,Potency,[5],inactive
same,Potency,[6],inactive
same,Potency,[8],inactive
N#C/C(=C\c1ccc(O)c(O)c1)C(=O)NCCCNC(=O)/C(C#N)=C/c1ccc(O)c(O)c1,outcome,[1],inactive
same,Potency,[7],inactive
same,Potency,[4],inactive
same,Potency,[8],inactive
CC1CNCCN1S(=O)(=O)c1cccc2cnccc12 (stereo not drawn),outcome,[1],inactive
same,Potency,[7],inactive
same,Potency,[9],inactive
same,Potency,[2],inactive
same,Potency,[4],inactive
same,Potency,[5],inactive
same,Potency,[8],22.4 µM (active)
Brc1c(Br)c(Br)c2[nH]cnc2c1Br,outcome,[1],inactive
same,Potency,[2],inactive
same,Potency,[3],inactive
same,Potency,[5],inactive
same,Potency,[6],inactive
NCCC1CCCC(CCN)N1 (stereo not drawn),outcome,[1],inactive
same,Potency,[7],inactive
same,Potency,[9],inactive
same,Potency,[2],inactive
same,Potency,[3],inactive
same,Potency,[5],inactive
same,Potency,[6],inactive
same,Potency,[8],inactive
COc1ccc(-c2cc3ncc(C)n3c(Nc3ncccc3C(N)=O)n2)cc1OC,outcome,[1],inactive
same,Potency,[2],inactive
same,Potency,[4],inactive
same,Potency,[5],inactive
O=C1NC(=O)c2cc(Nc3ccccc3)c(Nc3ccccc3)cc21,outcome,[1],inactive
same,Potency,[7],inactive
same,Potency,[2],inactive
same,Potency,[6],inactive
NC(=O)c1ccccc1,outcome,[1],inactive
same,Potency,[7],inactive
same,Potency,[2],inactive
same,Potency,[3],inactive
same,Potency,[4],inactive
same,Potency,[5],inactive
same,Potency,[8],inactive
same,outcome,[15],inactive
same,Potency,[16],inactive
same,activation,[10],-3.5%
same,outcome,[11],inactive
same,outcome,[12],inactive
same,activation,[13],-7.58%
same,Potency,[14],inactive
NC(N)=NC(N)=Nc1cccc(Cl)c1,outcome,[1],inactive
same,Potency,[7],inactive
same,Potency,[9],inactive
same,Potency,[2],inactive
same,Potency,[3],inactive
same,Potency,[5],inactive
same,Potency,[6],inactive
same,Potency,[17],inactive
COc1cc(/C=C(\C#N)C(=O)Nc2nnc(C(F)(F)F)s2)ccc1OCc1ccc(C(F)(F)F)cc1C(F)(F)F,outcome,[1],inactive
same,Potency,[2],23.9 µM (active)
same,Potency,[4],inactive
same,Potency,[5],50.1 µM (active)
same,Potency,[6],inactive
O=c1cc(-c2ccccc2F)[nH]c2cc3c(cc12)OCO3,outcome,[1],inactive
same,Potency,[2],inactive
same,Potency,[3],inactive
same,Potency,[4],inactive
same,Potency,[5],inactive
same,Potency,[8],inactive
CC(C)(C)c1cc(/C=C(\C#N)C(N)=S)cc(C(C)(C)C)c1O,outcome,[1],inactive
same,Potency,[7],inactive
same,Potency,[9],inactive
same,Potency,[3],inactive
same,Potency,[4],inactive
[N-]=[N+]=Nc1ccc(C(=O)CSC[C@H](NC(=O)CC[C@H](N)C(=O)O)C(=O)NCC(=O)O)cc1,outcome,[1],inactive
same,Potency,[7],inactive
same,Potency,[9],inactive
same,Potency,[2],23.9 µM (active)
same,Potency,[4],inactive
same,Potency,[5],35.5 µM (active)
same,Potency,[6],inactive
same,Potency,[8],inactive
O=C1Nc2ccc(I)cc2/C1=C/c1cc(Br)c(O)c(Br)c1,outcome,[1],inactive
same,Potency,[7],inactive
same,Potency,[9],inactive
same,Potency,[3],inactive
same,Potency,[4],inactive
same,Potency,[5],44.7 µM (active)
same,Potency,[8],inactive
same,Potency,[17],4.22 µM (active)
CCC1(O)CC2CN(CCc3c([nH]c4ccccc34)[C@@](C(=O)OC)(c3cc4c(cc3OC)N(C=O)C3[C@]45CCN4CC=C[C@@](CC)([C@@H](OC(C)=O)[C@]3(O)C(=O)OC)[C@H]45)C2)C1 (stereo partly drawn),outcome,[1],inactive
same,Potency,[7],inactive
same,Potency,[2],inactive
same,Potency,[3],inactive
same,Potency,[5],inactive
same,Potency,[8],inactive
CC[C@H](NC(=O)c1c(C)c(-c2ccccc2)nc2ccccc12)c1ccccc1,Potency,[7],inactive
same,Potency,[3],inactive
same,Potency,[4],inactive
same,Potency,[6],inactive
same,Potency,[17],inactive
CN(CC[C@@H](Oc1ccc(C(F)(F)F)cc1)c1ccccc1)CC(=O)O,outcome,[1],inactive
same,Potency,[2],inactive
same,Potency,[3],inactive
same,Potency,[4],inactive
same,Potency,[5],inactive
same,Potency,[6],inactive
same,Potency,[8],inactive
C=CCNc1ncnc2ccc(Br)cc12,outcome,[1],inactive
same,Potency,[2],inactive
same,Potency,[3],inactive
same,Potency,[5],inactive
same,Potency,[6],inactive
same,Potency,[8],inactive
c1ccc(C(NCCNC(c2ccccc2)c2ccccc2)c2ccccc2)cc1,outcome,[1],inactive
same,Potency,[2],inactive
same,Potency,[3],inactive
same,Potency,[4],inactive
CC[n+]1c(/C=C/C=C2/N(C)c3ccccc3C2(C)C)sc2ccccc21,outcome,[1],inactive
same,Potency,[4],19 µM (active)
same,Potency,[5],31.6 µM (active)
same,Potency,[6],3.16 µM (active)
same,Potency,[8],0.891 µM (active)
O=c1[nH]c(=S)[nH]c(-c2ccccc2)c1Cc1c(O)ccc2ccccc12,Potency,[2],inactive
same,Potency,[3],inactive
same,Potency,[4],inactive
same,Potency,[6],inactive
Nc1nc2ccc(Cl)cc2c2nc(-c3ccco3)nn12,outcome,[1],inactive
same,Potency,[7],inactive
same,Potency,[9],inactive
same,Potency,[2],inactive
same,Potency,[6],inactive
